# Experimental data: PubChem BioAssay (EPA / NIEHS)
# Results filed as inconclusive are left out. Calls of active or inactive are those of the source. How the source made its calls, unless noted: active means hit-call score of the fitted dose curve at least 0.9, where 1 is the maximum; inconclusive means response in the unintended direction; inactive means score below 0.9.
# Tests used:
# [1] = target: X-box-binding protein 1 (Homo sapiens) (UniProt P17861); experiment: ATG_Xbp1_CIS: Attagene CIS-FACTORIAL HepG2 Assay for human X-box Binding Protein 1 (XBP1) (AID 2282972; active means hit-call score of the fitted dose curve at least 0.9, where 1 is the maximum; inactive means score below 0.9); conditions: HepG2 XBP1 cis-element reporter, Attagene multiplex; actives raise or lower the signal
# Method in brief: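 HepG2, transient MRTU transfection (cis-promoter driven), 24 h compound exposure. Total RNA → oligo(dT) RT → PCR → 6-FAM labeling → HpaI cut → CE. Bidirectional fit vs DMSO.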
# [2] = target: Glucocorticoid receptor (Homo sapiens) (UniProt P04150); experiment: ATG_GR_TRANS: Attagene TRANS-FACTORIAL HepG2 Assay for human Glucocorticoid Receptor (GR) (AID 2282978); conditions: HepG2 Attagene TRANS GR reporter, mRNA transcription;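 further: activators score as hits since higher reporter transcript over DMSO is fitted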
# Method in brief: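 Fluorescent capillary-electrophoresis quantitation of reporter mRNA is the readout, taken 24 h after dosing human HepG2 cells carrying transiently transfected GAL4-UAS reporter units activated by chimeric NR-GAL4 fusions; activity scored as induction over DMSO.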
# [3] = target: Bile acid receptor (Homo sapiens) (UniProt Q96RI1); experiment: ATG_FXR_TRANS: Attagene TRANS-FACTORIAL HepG2 Assay for Farnesoid X Receptor (FXR) (AID 2282979); conditions: HepG2 Attagene TRANS FXR-GAL4 reporter transcription;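 further: hits raise reporter mRNA above DMSO so AC50 marks FXR activation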
# Method in brief: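 Reporter transcripts from transfected HepG2 cells were measured 24 h after dosing, using RT-PCR with capillary electrophoresis of 6-FAM-labelled fragments. The read-out reflects activity of exogenous FXR-Gal4 chimera on GAL4-UAS units, with induction relative to DMSO.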
# [4] = target: Hepatocyte nuclear factor 4-alpha (Homo sapiens) (UniProt P41235); experiment: ATG_HNF4a_TRANS: Attagene TRANS-FACTORIAL HepG2 Assay for human Hepatocyte Nuclear Factor 4 alpha (HNF4a) (AID 2282982); conditions: HepG2 HNF4a transactivation reporter, mRNA readout
# Method in brief: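 Cells used were human HepG2, transiently carrying GAL4-UAS reporter units read out against exogenous NR-GAL4 chimeras. Reporter transcript levels after 24 h dosing were quantified by fluorescent RT-PCR and capillary electrophoresis.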
# [5] = target: Oxysterols receptor LXR-beta (Homo sapiens) (UniProt P55055); experiment: ATG_LXRb_TRANS: Attagene TRANS-FACTORIAL HepG2 Assay for human Liver X Receptor beta (LXRb) (AID 2282981); conditions: HepG2 Attagene TRANS GAL4-LXRb reporter, mRNA
# Method in brief: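 In this TRANS format, exogenous chimeric NR-Gal4 protein activity, not endogenous factors, drives reporter expression in transfected human HepG2 cells. Exposure lasted 24 h; reporter mRNA was read by fluorescent capillary electrophoresis.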
# [6] = target: Oxysterols receptor LXR-alpha (Homo sapiens) (UniProt Q13133); experiment: ATG_LXRa_TRANS: Attagene TRANS-FACTORIAL HepG2 Assay for human Liver X Receptor alpha (LXRa) (AID 2282980); conditions: HepG2 Attagene TRANS reporter, LXRa transactivation
# Method in brief: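 Chemical-induced reporter mRNA measured by RT-PCR with fluorescent labelling and capillary electrophoresis after 24 h dosing of transiently transfected HepG2 cells expressing exogenous NR-Gal4 chimeras; increases scored against DMSO baseline.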
# [7] = target: Estrogen-related receptor gamma (Homo sapiens) (UniProt P62508); experiment: ATG_ERRg_TRANS: Attagene TRANS-FACTORIAL HepG2 Assay for human Estrogen-Related Receptor gamma (ERRg) (AID 2282977); conditions: HepG2 Attagene TRANS reporter, ERRg transactivation;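 further: hits increase reporter signal over DMSO so potencies reflect activators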
# Method in brief: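 HepG2 cells transiently transfected with multiplexed GAL4-UAS reporter units driven by chimeric NR-Gal4 proteins; 24 h exposure. Reporter mRNA quantified by RT-PCR, fluorescent labelling, HpaI digestion and capillary electrophoresis; gain of signal vs DMSO.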
# Chain of Glucocorticoid receptor (Homo sapiens) (P04150 whole entry, looked up, the tested form may be a part): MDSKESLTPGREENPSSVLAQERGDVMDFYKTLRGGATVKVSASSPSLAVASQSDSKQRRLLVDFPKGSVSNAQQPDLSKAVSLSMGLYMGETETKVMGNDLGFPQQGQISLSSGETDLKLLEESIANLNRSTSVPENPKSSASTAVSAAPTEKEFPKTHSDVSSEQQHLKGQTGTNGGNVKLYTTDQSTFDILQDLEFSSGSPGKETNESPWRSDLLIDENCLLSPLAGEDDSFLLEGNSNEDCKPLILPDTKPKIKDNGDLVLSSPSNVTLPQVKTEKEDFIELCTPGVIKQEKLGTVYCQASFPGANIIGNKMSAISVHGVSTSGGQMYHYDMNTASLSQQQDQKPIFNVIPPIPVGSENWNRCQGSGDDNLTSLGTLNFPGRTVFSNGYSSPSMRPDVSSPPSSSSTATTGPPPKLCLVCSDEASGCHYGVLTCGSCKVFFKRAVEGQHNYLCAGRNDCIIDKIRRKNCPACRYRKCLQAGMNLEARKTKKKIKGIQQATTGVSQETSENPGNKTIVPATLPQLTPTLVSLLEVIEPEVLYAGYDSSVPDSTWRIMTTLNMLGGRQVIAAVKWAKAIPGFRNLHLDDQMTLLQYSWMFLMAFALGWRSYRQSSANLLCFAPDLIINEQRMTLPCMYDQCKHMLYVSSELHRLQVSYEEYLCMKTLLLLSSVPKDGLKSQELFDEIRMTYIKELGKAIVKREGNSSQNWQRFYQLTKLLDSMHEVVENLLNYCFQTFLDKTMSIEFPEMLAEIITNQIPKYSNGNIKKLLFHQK
# Chain of Bile acid receptor (Homo sapiens) (Q96RI1 whole entry, looked up, the tested form may be a part): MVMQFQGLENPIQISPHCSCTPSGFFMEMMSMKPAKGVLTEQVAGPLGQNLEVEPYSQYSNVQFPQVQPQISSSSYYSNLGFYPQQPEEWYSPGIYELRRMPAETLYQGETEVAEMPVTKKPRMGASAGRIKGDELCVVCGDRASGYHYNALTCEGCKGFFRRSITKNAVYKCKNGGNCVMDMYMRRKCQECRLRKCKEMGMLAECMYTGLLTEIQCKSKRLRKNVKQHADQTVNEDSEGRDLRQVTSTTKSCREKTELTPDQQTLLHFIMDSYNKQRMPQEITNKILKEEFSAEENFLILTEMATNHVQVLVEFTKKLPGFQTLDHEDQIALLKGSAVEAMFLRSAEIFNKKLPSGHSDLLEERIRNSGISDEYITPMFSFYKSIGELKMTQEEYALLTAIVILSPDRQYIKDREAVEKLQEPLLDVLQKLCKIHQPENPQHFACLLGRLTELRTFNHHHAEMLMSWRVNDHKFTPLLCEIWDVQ
# Chain of Oxysterols receptor LXR-alpha (Homo sapiens) (Q13133 whole entry, looked up, the tested form may be a part): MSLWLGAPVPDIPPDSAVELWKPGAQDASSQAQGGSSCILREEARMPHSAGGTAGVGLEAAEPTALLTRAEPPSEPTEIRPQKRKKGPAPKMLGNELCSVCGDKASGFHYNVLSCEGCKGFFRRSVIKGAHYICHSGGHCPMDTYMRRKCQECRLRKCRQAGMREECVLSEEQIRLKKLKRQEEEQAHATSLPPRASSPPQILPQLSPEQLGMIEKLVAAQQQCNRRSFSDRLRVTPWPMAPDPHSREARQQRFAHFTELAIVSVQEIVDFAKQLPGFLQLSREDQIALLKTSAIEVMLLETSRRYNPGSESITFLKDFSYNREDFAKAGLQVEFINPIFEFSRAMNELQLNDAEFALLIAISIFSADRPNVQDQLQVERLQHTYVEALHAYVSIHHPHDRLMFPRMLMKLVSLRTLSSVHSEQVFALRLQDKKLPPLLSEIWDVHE
# Chain of Hepatocyte nuclear factor 4-alpha (Homo sapiens) (P41235 whole entry, looked up, the tested form may be a part): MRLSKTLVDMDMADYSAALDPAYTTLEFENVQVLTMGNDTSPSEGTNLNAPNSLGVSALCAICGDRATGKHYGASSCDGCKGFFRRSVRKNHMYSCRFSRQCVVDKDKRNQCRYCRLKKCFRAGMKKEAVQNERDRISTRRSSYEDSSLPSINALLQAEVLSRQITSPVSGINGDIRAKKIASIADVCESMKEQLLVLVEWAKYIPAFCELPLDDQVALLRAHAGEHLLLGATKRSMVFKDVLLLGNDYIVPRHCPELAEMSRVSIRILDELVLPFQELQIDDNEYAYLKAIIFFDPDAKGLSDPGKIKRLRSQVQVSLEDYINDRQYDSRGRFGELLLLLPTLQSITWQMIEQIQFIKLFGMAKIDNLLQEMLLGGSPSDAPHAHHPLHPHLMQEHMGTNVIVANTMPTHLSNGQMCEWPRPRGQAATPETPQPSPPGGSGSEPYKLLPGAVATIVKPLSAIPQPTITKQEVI
# Chain of Estrogen-related receptor gamma (Homo sapiens) (P62508 whole entry, looked up, the tested form may be a part): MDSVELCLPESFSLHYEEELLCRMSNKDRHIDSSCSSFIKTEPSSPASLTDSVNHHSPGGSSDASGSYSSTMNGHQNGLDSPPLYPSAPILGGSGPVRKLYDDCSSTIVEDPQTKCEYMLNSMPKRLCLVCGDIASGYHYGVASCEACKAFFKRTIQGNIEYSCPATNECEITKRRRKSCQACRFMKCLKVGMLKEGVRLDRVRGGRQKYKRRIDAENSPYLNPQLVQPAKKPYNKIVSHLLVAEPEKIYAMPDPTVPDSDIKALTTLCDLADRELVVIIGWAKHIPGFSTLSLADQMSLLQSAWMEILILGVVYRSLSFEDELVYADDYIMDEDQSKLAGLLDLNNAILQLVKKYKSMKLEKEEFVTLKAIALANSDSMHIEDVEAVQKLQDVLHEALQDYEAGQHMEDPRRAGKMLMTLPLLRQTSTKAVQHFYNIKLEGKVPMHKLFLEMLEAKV
# Chain of Oxysterols receptor LXR-beta (Homo sapiens) (P55055 whole entry, looked up, the tested form may be a part): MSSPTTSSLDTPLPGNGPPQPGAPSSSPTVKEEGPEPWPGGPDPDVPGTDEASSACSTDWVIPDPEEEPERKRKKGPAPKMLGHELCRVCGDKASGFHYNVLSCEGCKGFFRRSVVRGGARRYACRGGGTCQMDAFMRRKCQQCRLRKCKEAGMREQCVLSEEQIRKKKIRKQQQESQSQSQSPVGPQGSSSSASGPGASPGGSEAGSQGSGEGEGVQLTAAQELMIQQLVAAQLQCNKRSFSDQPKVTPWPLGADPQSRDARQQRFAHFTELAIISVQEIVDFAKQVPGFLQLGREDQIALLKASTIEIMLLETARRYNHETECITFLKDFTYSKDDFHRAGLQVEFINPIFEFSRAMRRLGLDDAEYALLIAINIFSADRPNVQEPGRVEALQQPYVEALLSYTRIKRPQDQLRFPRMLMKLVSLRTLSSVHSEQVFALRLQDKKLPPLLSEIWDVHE
# Chain of X-box-binding protein 1 (Homo sapiens) (P17861 whole entry, looked up): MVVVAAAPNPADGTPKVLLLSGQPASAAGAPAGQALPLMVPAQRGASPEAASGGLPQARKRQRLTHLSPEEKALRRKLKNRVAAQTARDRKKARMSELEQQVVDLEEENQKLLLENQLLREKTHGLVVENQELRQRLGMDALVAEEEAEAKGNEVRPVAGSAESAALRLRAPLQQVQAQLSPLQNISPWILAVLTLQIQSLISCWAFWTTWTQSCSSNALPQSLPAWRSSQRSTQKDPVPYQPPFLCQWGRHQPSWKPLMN
compound,measurement,setting,value
Oc1ccc(-c2ccccc2)cc1,AC50,[1],69.4 µM (active)
same,outcome,[2],inactive
same,outcome,[3],inactive
CCCCC(CC)CO[N+](=O)[O-] (centres undefined),outcome,[1],inactive
same,outcome,[2],inactive
same,outcome,[4],inactive
O=CC=O,outcome,[1],inactive
same,outcome,[2],inactive
same,outcome,[4],inactive
Clc1ccc(C2(Cn3cncn3)CC(Br)CO2)c(Cl)c1 (centres undefined),outcome,[1],inactive
same,outcome,[2],inactive
same,outcome,[3],inactive
same,outcome,[5],inactive
same,outcome,[4],inactive
C=C(C)C(=O)[O][Sn]([CH2]CCC)([CH2]CCC)[CH2]CCC,AC50,[1],0.608 µM (active)
same,AC50,[2],1.98 µM (active)
same,outcome,[4],inactive
CCOC(=O)/C=C(C)/C=C/C[C@@H](C)CCCC(C)C,outcome,[1],inactive
same,outcome,[4],inactive
N#CCc1ccc(Cl)cc1,outcome,[1],inactive
same,outcome,[2],inactive
same,outcome,[6],inactive
CCC1(c2ccc(N)cc2)CCC(=O)NC1=O (centres undefined),outcome,[1],inactive
same,outcome,[2],inactive
same,outcome,[3],inactive
same,outcome,[4],inactive
ClC1=C(Cl)[C@]2(Cl)[C@@H]3[C@@H](Cl)[C@@H](Cl)C[C@@H]3[C@@]1(Cl)C2(Cl)Cl,outcome,[1],inactive
same,outcome,[2],inactive
same,outcome,[3],inactive
same,outcome,[6],inactive
same,outcome,[5],inactive
CC1(C)Cc2cccc(O)c2O1,outcome,[1],inactive
same,outcome,[6],inactive
same,outcome,[4],inactive
O=C(OC1CCCCC1)c1ccccc1C(=O)OC1CCCCC1,outcome,[1],inactive
same,outcome,[2],inactive
same,outcome,[3],inactive
Clc1nc(Cl)nc(Cl)n1,outcome,[1],inactive
same,outcome,[2],inactive
same,outcome,[4],inactive
Cc1cc(Cl)ccc1O[C@H](C)C(=O)O,outcome,[1],inactive
same,outcome,[4],inactive
COc1cc(OC)nc(NC(=O)NS(=O)(=O)c2ncccc2C(=O)N(C)C)n1,outcome,[1],inactive
same,outcome,[4],inactive
Cc1cc(=O)[nH]o1,outcome,[1],inactive
same,outcome,[2],inactive
same,outcome,[5],inactive
same,outcome,[4],inactive
Cl/C=C/Cl,outcome,[1],inactive
same,outcome,[5],inactive
same,outcome,[4],inactive
c1cc[c]([Hg][c]2ccccc2)cc1,AC50,[1],18.7 µM (active)
same,outcome,[3],inactive
same,outcome,[5],inactive
same,outcome,[4],inactive
Clc1ccc(COC(Cn2ccnc2)c2ccc(Cl)cc2Cl)cc1 (centres undefined),outcome,[1],inactive
same,outcome,[2],inactive
same,outcome,[3],inactive
COP(=S)(OC)Oc1ccc(Sc2ccc(OP(=S)(OC)OC)cc2)cc1,AC50,[1],6.02 µM (active)
same,outcome,[6],inactive
same,outcome,[5],inactive
same,outcome,[4],inactive
CC1CN1P(=O)(N1CC1C)N1CC1C (centres undefined),outcome,[1],inactive
same,outcome,[6],inactive
same,outcome,[4],inactive
OCc1ccco1,outcome,[1],inactive
same,outcome,[7],inactive
same,outcome,[6],inactive
same,outcome,[4],inactive
Oc1cccc2cccnc12,outcome,[1],inactive
same,outcome,[3],inactive
same,outcome,[6],inactive
same,outcome,[5],inactive
same,outcome,[4],inactive
CC(C)OC(=O)Nc1ccccc1,outcome,[1],inactive
same,outcome,[7],inactive
same,outcome,[5],inactive
CCCCCCCCCl,outcome,[1],inactive
same,outcome,[6],inactive
same,outcome,[4],inactive
CCC(C)c1cccc(C(C)CC)c1O (centres undefined),outcome,[1],inactive
same,outcome,[3],inactive
same,AC50,[6],14.3 µM (active)
same,outcome,[5],inactive
same,outcome,[4],inactive
C[C@H]1O[C@@H](O[C@H]2[C@@H](O)C[C@H](O[C@H]3[C@@H](O)C[C@H](O[C@H]4CC[C@@]5(C)[C@H](CC[C@@H]6[C@@H]5CC[C@]5(C)[C@@H](C7=CC(=O)OC7)CC[C@]65O)C4)O[C@@H]3C)O[C@@H]2C)C[C@H](O)[C@@H]1O,AC50,[1],0.497 µM (active)
same,outcome,[5],inactive
same,outcome,[4],inactive
O=C(NCO)NCO,outcome,[1],inactive
same,outcome,[5],inactive
same,outcome,[4],inactive
N#Cc1ccccn1,outcome,[1],inactive
same,outcome,[6],inactive
same,outcome,[5],inactive
same,outcome,[4],inactive
COP(=S)(OC)Oc1cc(Cl)c(Cl)cc1Cl,outcome,[1],inactive
same,outcome,[2],inactive
same,outcome,[6],inactive
same,outcome,[5],inactive
same,outcome,[4],inactive
CCNc1nc(NC(C)(C)C)nc(SC)n1,outcome,[1],inactive
same,outcome,[2],inactive
same,outcome,[3],inactive
same,outcome,[6],inactive
same,outcome,[5],inactive
Cc1ccc(N)cc1Cl,outcome,[1],inactive
same,outcome,[6],inactive
same,outcome,[5],inactive
ClC1(Cl)C2(Cl)C3(Cl)C4(Cl)C(Cl)(Cl)C5(Cl)C3(Cl)C1(Cl)C5(Cl)C24Cl (centres undefined),outcome,[1],inactive
same,outcome,[7],inactive
same,outcome,[3],inactive
same,outcome,[5],inactive
C[C@H]1CCCC(=O)CCC/C=C/c2cc(O)cc(O)c2C(=O)O1,outcome,[1],inactive
same,outcome,[6],inactive
same,outcome,[4],inactive
O=Cc1cccc(Oc2ccccc2)c1,outcome,[1],inactive
same,outcome,[4],inactive
CCCCCCCCC(=O)NCc1ccc(O)c(OC)c1,outcome,[1],inactive
same,outcome,[4],inactive
